HT1080NT lethal: kills 2HG-producing HT-1080-NT fibrosarcoma cells; HT-1080-NT fibrosarcoma viability, CellTiter-Glo ATP luminescence, 48 h; Potency, µM (series often up to 46.1 µM), most hits filed as cytotoxic; 360,000 tested, 1.6% active; AID 686970;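 note: NT is the 2HG producing partner of a matched IDH1 knockdown line; nearly all actives have a fitted effect of over 55% in size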
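Luminescent CellTiter-Glo readout after 48 hours of compound exposure at 37 degrees C defined viability of HT-1080-NT cells. Activity was normalized to DMSO wells and cell-free media wells; concentration-response curves were fitted and assigned curve classes.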
HT1080 IDH1KD tx: kills HT-1080 cells with IDH1 knockdown; HT-1080 IDH1 knockdown viability, ATP luminescence, 48 h; Potency, µM (series often up to 46.1 µM), usual class: cytotoxic; 360,000 tested, 2% active
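IDH1KD HT-1080 cells, 750/well, RPMI + 5% FBS; compound pinned after 2 h settling; 48 h, 37 °C; CellTiter-Glo luminescence; % activity normalised to DMSO and no-cell wells; curves fitted, classed by r2 and efficacy.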
MCF10A rerep: DNA re-replication induction in MCF 10a cells; Potency, µM (titrated, usually from 46.1 µM), most hits filed as activators; MCF 10A DNA re-replication, Hoechst nuclear intensity, 48 h; 350,000 tested, 2.9% active; note: nearly all actives have a fitted effect of over 50% in size
KB-3-1 tox: kills parental KB-3-1 adenocarcinoma cells | KB-3-1 viability, CellTiter-Glo ATP luminescence, 72 h | Potency, µM (series often up to 46.1 µM), most hits filed as cytotoxic | 400,000 tested, 1.4% active | AID 1347075; note: nearly all actives have a fitted effect of over 60% in size
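Here the drug-naive KB-3-1 line serves as comparator for MDR sub-line selectivity; cells received compound titrations, 72 h at 37 °C, then CellTiter-Glo readout.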
KB-V1 cytotox: kills drug-selected multidrug resistant KB-V1 cells | KB-V1 MDR cells viability, CellTiter-Glo, 72 h | Potency, µM (doses to about 46.1 µM), usual class: cytotoxic | 400,000 tested, 3.4% active; note: nearly all actives have a fitted effect of over 60% in size
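KB-V1 MDR subline cells in DMEM (phenol-red free, 10% FBS) exposed to compounds in qHTS concentration series for 72 h at 37 degrees C. Viability read by CellTiter-Glo luminescence; concentration-effect curves fitted after normalization and correction.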
SW480 rerep: induces DNA re-replication in SW480 colon adenocarcinoma cells; 340,000 tested, 1.8% active; SW480 DNA re-replication, Hoechst DNA content imaging, 48 h; Potency, µM (highest dose often 46.1 µM), usual class: activators; note: nearly all actives have a fitted effect of over 55% in size
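Compounds, transferred as 23 nL by pin tool, were incubated with cells for 48 hr; DNA content per nucleus was then quantified by Hoechst staining and fluorescence plate imaging.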
Hits are given with their value; – = inactive; ? = inconclusive; · = no result given. Shown are actives, neighbours in structure and some others; about 7.9% of the full set was active somewhere. Calls come from the whole dose curve; as a rule, active = well fitted curve in the direction sought with a large enough effect; inconclusive = small, poorly fitted or top-dose-only effect, or another doubt; inactive = no such curve, though single readings can be large; an effect the other way counts as inactive or inconclusive.

SMILES	HT1080NT lethal	HT1080 IDH1KD tx	MCF10A rerep	KB-3-1 tox	KB-V1 cytotox	SW480 rerep
CCCCCn1c(-c2cccc(C)c2)nc2ccccc21	·	·	·	–	–	·
O=C(CCNc1ccc(F)cc1)c1cccc([N+](=O)[O-])c1	?	?	?	–	–	?
Cc1ccc(CCNC(=O)C2CCCN(S(=O)(=O)c3ccc4c(c3)oc(=O)n4C)C2)cc1 (stereo not given)	·	·	·	–	–	·
CCN(CC)c1cc(C)c2cc(NC(=O)c3cc(OC)cc(OC)c3)ccc2n1	·	·	·	–	–	·
Cc1cccc(CNc2ncnc3ccc(-c4ccc5c(c4)OCCO5)cc23)c1	·	·	?	8.2µM	–	–
COc1ccc(CCn2c(=S)[nH]c3cc(C(=O)NCc4ccco4)ccc3c2=O)cc1OC	?	–	?	16.4µM	–	–
CC(CNC(=O)Cn1ccc2cc(S(=O)(=O)N3CCCCC3)ccc21)c1ccccc1 (stereo not given)	·	·	·	–	–	·
CCc1ccccc1N(C(=O)c1cccs1)C1C=CS(=O)(=O)C1 (stereo not given)	–	–	2.6µM	–	–	?
CCC(C)C(=O)Nc1nc(C)c(-c2csc(Nc3cc(Cl)ccc3OC)n2)s1 (stereo not given)	–	–	–	–	?	–
Cc1ccc(N2C(=O)C3C4C=CC(CNC(=S)N5CCN(c6cccc(C)c6)C(C)C5)(O4)C3C2=O)cc1 (stereo not given)	–	–	21µM	?	?	10µM
O=C(Nc1ccc(S(=O)(=O)N2CCOCC2)cc1)c1ccc(Cl)c([N+](=O)[O-])c1	?	–	?	–	–	?
Cc1ccc(C)c(Sc2ccc(NC(=O)CCN3C(=O)NC4(CCCC4)C3=O)cc2)c1	?	?	23µM	–	–	–
Cc1cc(C(=O)NC2CCCc3c2cnn3-c2ccc(C(C)(C)C)cc2)nn1C (stereo not given)	13µM	–	?	?	?	–
C[C@@H]1CN([C@H](C)CO)C(=O)CCCn2nncc2CO[C@@H]1CN(C)C(=O)CCC(F)(F)F	–	–	·	1.64µM	–	·
COc1cccc(C(=O)NCc2ccc3[nH]c(C)cc3c2)c1	–	–	?	–	–	–
Cc1nnn(C23CC4CC(CC(CC(=O)Nc5ccc(C)c(Cl)c5)(C4)C2)C3)n1	–	–	–	–	7.3µM	–
COc1ccccc1N(C)S(=O)(=O)c1ccc(Cl)c(C(=O)NNC(=O)c2ccccc2O)c1	–	–	–	?	–	–
O=C(CSc1nnc(CNC(=O)c2ccccc2F)n1-c1ccccc1)Nc1ccccc1F	·	·	·	–	–	·
Cc1cc(=O)n2c3c(c4c(cc13)c(CN(C)C)cc(=O)n4C)OC2	–	?	–	?	–	–
COc1ccccc1N1CCN(C(=O)c2oc3ccc(Br)cc3c2C)CC1	?	?	16µM	10µM	13µM	?
Cc1[nH]c2ccccc2c1C1=CC(=O)C=CC1=O	–	21µM	–	?	–	?
CCC(C)NC(=O)c1nn(-c2ccc(C)cc2)c(=O)n(C)c1=O (stereo not given)	·	·	·	–	–	·
Cc1oc2c(c1C(=O)NCc1cccc(Br)c1)C1=NCCN1C=N2	·	·	·	–	–	·
CCc1ccc(N2CC(C(=O)Nc3ccc(C)c(S(=O)(=O)N4CCOCC4)c3)CC2=O)cc1 (stereo not given)	–	–	–	–	23.1µM	–
N/C(CCS(=O)(=O)c1ccc(Cl)cc1)=N\OC(=O)c1ccccc1C(F)(F)F	?	20.6µM	?	?	?	?
SMILES	HT1080NT lethal	HT1080 IDH1KD tx	MCF10A rerep	KB-3-1 tox	KB-V1 cytotox	SW480 rerep
Cc1c(Cl)cccc1-c1ccc(CNCCSc2nnnn2-c2ccccc2)o1	·	·	·	–	–	·
O=C(NC(=S)Nc1nc2c(s1)CCCC2)c1ccc(C(=O)c2ccccc2)cc1	–	–	–	23.1µM	4.11µM	–
CCc1ccc(OCC(=O)N2c3ccccc3CCc3ccccc32)cc1	–	–	?	?	18µM	?
CCCN(CCC)CC(O)Cn1c2ccccc2c2ccccc21 (stereo not given)	–	–	–	–	–	?
Cc1ccc(NC(=O)C2CCN(S(C)(=O)=O)CC2)cc1	–	–	–	–	–	–
CCN(CC)C(=O)c1cccc(-c2csc(C(C)(O)c3ccc(OC)cc3)n2)c1 (stereo not given)	5.8µM	?	·	11.6µM	?	·
COc1ccc(C(=O)Nc2ccccc2-c2nc3ccccc3s2)c(OC)c1	·	·	·	–	–	·

Bioassay records from PubChem BioAssay.
